Test results published in PubChem BioAssay (NCATS).
Records with an inconclusive call do not appear. Calls of active or inactive are those of the source. Unless noted, calls come from the whole dose curve; as a rule, active = well fitted inhibition curve with a large enough effect; inconclusive = small, poorly fitted or top-dose-only effect; inactive = flat fitted curve, though single readings scatter.

Key:
CRL-7250 = normal cell line; experiment: qHTS assay to identify novel small-molecules to repurpose for Merkel cell carcinoma treatment (AID 1296009); settings: MCC and control cell lines, CellTiter-Glo viability, 72 h; series mostly up to 92 µM; note: nearly all actives have a fitted effect of over 60% in size
Procedure, shortened: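 Viability readout: ATP luminescence (CellTiter-Glo) after 72 hr drug exposure at 37 degree celsius. Dose-response format was 8 points for NPC and 11 points for MIPE; data normalized to in-plate controls.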

[1] = qHTS for Inhibitors of the Functional Ribonucleoprotein Complex (vRNP) of Lassa (LASV) Arenavirus: LASV Primary Screen - GLuc reporter signal (AID 1347082; calls by dose curve; tested in HEK293 reporter line; note: nearly all actives have a fitted effect of over 60% in size)
[2] = qHTS for Inhibitors of the Functional Ribonucleoprotein Complex (vRNP) of Lassa (LASV) Arenavirus: Viability assay - alamar blue signal for LASV Primary Screen (AID 1347083; calls by dose curve; tested in HEK293 reporter line; note: nearly all actives have a fitted effect of over 80% in size)
[3] = qHTS for Inhibitors of the Functional Ribonucleoprotein Complex (vRNP) of Lymphocytic Choriomeningitis Arenaviruses (LCMV): Viability assay - alamar blue signal for LCMV Primary Screen (AID 1347085; calls by dose curve; tested in HEK293 reporter line; note: nearly all actives have a fitted effect of over 80% in size)
[4] = molecular target: Nucleoprotein (Lymphocytic choriomeningitis virus (strain Armstrong)) (UniProt P09992); experiment: qHTS for Inhibitors of the Functional Ribonucleoprotein Complex (vRNP) of Lymphocytic Choriomeningitis Arenaviruses (LCMV): LCMV Primary Screen - GLuc reporter signal (AID 1347086; calls by dose curve; note: nearly all actives have a fitted effect of over 70% in size)

Measured: Potency

Chain of Nucleoprotein (Lymphocytic choriomeningitis virus (strain Armstrong)) (P09992 whole entry, looked up): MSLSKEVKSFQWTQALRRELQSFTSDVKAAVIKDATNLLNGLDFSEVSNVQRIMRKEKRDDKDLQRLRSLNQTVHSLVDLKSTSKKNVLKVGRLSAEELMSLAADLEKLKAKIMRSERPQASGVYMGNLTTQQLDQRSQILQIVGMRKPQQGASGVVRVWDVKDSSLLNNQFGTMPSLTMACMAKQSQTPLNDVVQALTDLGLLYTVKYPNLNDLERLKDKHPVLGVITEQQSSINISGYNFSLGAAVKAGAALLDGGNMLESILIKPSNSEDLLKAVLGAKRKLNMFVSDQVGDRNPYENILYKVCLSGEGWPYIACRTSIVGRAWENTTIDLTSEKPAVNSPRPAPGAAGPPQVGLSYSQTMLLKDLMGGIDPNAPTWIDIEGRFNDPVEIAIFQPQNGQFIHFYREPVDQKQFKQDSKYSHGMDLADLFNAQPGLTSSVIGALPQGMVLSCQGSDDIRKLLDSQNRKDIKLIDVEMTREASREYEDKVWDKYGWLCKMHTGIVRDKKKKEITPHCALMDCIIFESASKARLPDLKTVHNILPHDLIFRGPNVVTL

COC1C2=C(COC2=O)C2(C)CCCC(C)(CO)C2C1OC(=O)c1ccccc1 (stereo unspecified)
inactive: CRL-7250

CC1=CC(=O)CC(C)(C)C1CCC(C)O[C@@H]1O[C@H](CO)[C@@H](O)[C@H](O)[C@H]1O (stereo partly specified)
inactive: CRL-7250

Cc1ccc(C)c(NC(=O)CNS(=O)(=O)c2ccc3[nH]c(=O)oc3c2)c1
inactive: CRL-7250

CC1(CO)CC[C@]2(C(=O)O[C@@H]3O[C@H](CO)[C@@H](O)[C@H](O)[C@H]3O)CC[C@]3(C)C(=CCC4[C@@]5(C)C[C@H](O)[C@H](O[C@@H]6OC[C@@H](O)[C@H](O)[C@H]6O)[C@@](C)(CO)C5CC[C@]43C)C2C1 (stereo partly specified)
inactive: CRL-7250 inactive [at 9.27 µM]

CC(C)S(=O)(=O)NC[C@H](C)c1ccc(NC(=O)c2cc(F)cc(F)c2)cc1
inactive: CRL-7250

CC(F)(F)CN1CCOc2c(nn(-c3ccccc3Cl)c2-c2ccc(Cl)cc2)C1=O
inactive: CRL-7250

C[C@@H]1CCC2C(C)(C)[C@H](O)CC[C@]2(C)[C@@]12Cc1c(O)cc3c(c1O2)CN([C@@H](CCC(=O)O)C(=O)O)C3=O (stereo partly specified)
inactive: CRL-7250

CN(Cc1ccc(C(=O)O)cc1)c1ccc(OCc2c(-c3c(Cl)cccc3Cl)noc2C2CC2)nc1C(F)(F)F
inactive: CRL-7250

CC(=O)N[C@@H]1[C@H](O[C@@H]2c3ccc(c(Cl)c3)Oc3cc4cc(c3O[C@H]3O[C@H](CO)[C@@H](O)[C@H](O)[C@H]3NC(=O)CCCCCCCC(C)C)Oc3ccc(cc3Cl)C[C@H]3NC(=O)[C@H](N)c5ccc(O)c(c5)Oc5cc(O)cc(c5)[C@H](NC3=O)C(=O)N[C@H]4C(=O)N[C@H]3C(=O)N[C@@H]2C(=O)N[C@@H](C(=O)O)c2cc(O)cc(O[C@H]4O[C@H](CO)[C@@H](O)[C@H](O)[C@H]4O)c2-c2cc3ccc2O)O[C@H](CO)[C@@H](O)[C@@H]1O
inactive: all assays above

COC(=O)[C@@H]1[C@H]2C[C@@H]3c4[nH]c5ccccc5c4CCN3C[C@@H]2CC[C@@H]1O
inactive: all assays above

CC1(C)[C@H]2CC[C@]3(C)[C@@H](C(=O)C=C4[C@@H]5C[C@@](C)(C(=O)O)CC[C@]5(C)CC[C@]43C)[C@@]2(C)CC[C@@H]1O
inactive: all assays above

CC1CCC2(OC1)OC1CC3C4CC=C5CC(O)CC(O[C@@H]6OC[C@@H](O)[C@H](O)[C@H]6O)C5(C)C4CCC3(C)C1(O)C2C (stereo partly specified)
inactive: CRL-7250

COc1cc(/C=C/C(=O)OC2CC3CCC2(C)C3(C)C)ccc1O (stereo unspecified)
inactive: all assays above

CN(C)c1nc(Cc2ccc(NC(=O)c3ccc(C(F)(F)F)cc3)cc2)nc(N(C)C)c1CC(=O)O
inactive: all assays above

CC1(C)CCC(C)(C)c2cc3c(cc21)Sc1ccccc1N=C3c1ccc(C(=O)O)cc1
inactive: CRL-7250

COc1c(O)cc2c(c1O)[C@@H]1O[C@H](CO)[C@@H](O)[C@H](O)[C@H]1OC2=O
inactive: all assays above

COc1c(O)cc2c(c1O)C(=O)O[C@H](C)[C@H]2O
inactive: CRL-7250

O=C(CS(=O)Cc1ccco1)NCC=CCOc1cc(CN2CCCCC2)ccn1 (stereo unspecified)
inactive: all assays above

COC(=O)N[C@H](C(=O)N1CCC[C@@H]1c1ncc(-c2ccc(-c3ccc(-c4cnc([C@@H]5CCCN5C(=O)[C@@H](NC(=O)OC)C(C)C)[nH]4)cc3)cc2)[nH]1)C(C)C
not listed: [4]
inactive: all other assays above

C[N+]1(C)[C@@H]2C[C@@H](OC(=O)C(O)(c3cccs3)c3cccs3)C[C@H]1[C@@H]1O[C@@H]12
inactive: all assays above

O=C(O)C1=NC(C(=O)O)CC(C=CN2c3cc(O)c(OC4OC(CO)C(O)C(O)C4O)cc3CC2C(=O)O)=C1 (stereo unspecified)
inactive: all assays above

COc1ccc(-c2coc3cc(O)ccc3c2=O)cc1
inactive: all assays above

C=C[C@@H]1CN2CCC1C[C@@H]2C(O)c1ccnc2ccc(OC)cc12 (stereo partly specified)
inactive: all assays above

O=C(NNC(=O)c1ccc(CNS(=O)(=O)c2ccc(F)c(Cl)c2)cc1)c1ccccc1
inactive: all assays above

c1nc(NC2CCCCCC2)c2cc(CNC[C@H]3CCCO3)sc2n1
inactive: CRL-7250

Clc1ncoc1-c1c[nH]c2ccccc12
inactive: CRL-7250

CC1C(=O)OC2C(O)C34C5CC(C(C)(C)C)C36C(OC(=O)C6O)OC4(C(=O)O5)C12O (stereo unspecified)
inactive: all assays above

COC(=O)c1cc(OC)cc(OC)c1C(=O)c1c(OC)cc2c(c1O)C1CCC(O)C(C)(O2)O1 (stereo unspecified)
inactive: CRL-7250

CC(=O)O[C@]1(C(C)=O)CC[C@H]2[C@@H]3C=C(C)C4=CC(=O)CC[C@]4(C)[C@@H]3CC[C@@]21C
inactive: all assays above

CCOC(=O)N1CCN([N+]([O-])=NOc2cc(ON=[N+]([O-])N3CCN(C(=O)OCC)CC3)c([N+](=O)[O-])cc2[N+](=O)[O-])CC1
inactive: all assays above

CCNC(=O)Nc1ccc(Oc2ncnc(N)c2C=NOC)cc1Cl
inactive: all assays above

CC1(C)S[C@H]2[C@H](NC(=O)[C@@H](N)c3ccc(O)cc3)C(=O)N2[C@@H]1C(=O)O
inactive: all assays above

CC[C@H](NC(=O)c1c(O)c(-c2ccccc2)nc2ccccc12)c1ccccc1
inactive: CRL-7250

CN[C@@H]1[C@@H](O)[C@@H](O[C@@H]2[C@@H](O)[C@H](O[C@H]3O[C@H](CN)[C@@H](O)[C@H](O)[C@@H]3O)[C@@H](N)C[C@@H]2NC(=O)[C@@H](O)CN)OC[C@]1(C)O
inactive: all assays above

C=CC1=C(C(=O)O)N2C(=O)[C@@H](NC(=O)C(=NO)c3csc(N)n3)[C@H]2SC1
inactive: all assays above

CN(C)CCC=C1c2ccccc2COc2ccc(CC(=O)O)cc21
inactive: all assays above

CC(C)(O)[C@H]1CC[C@@](C)([C@H]2[C@@H](O)C[C@@]3(C)[C@@H]4C[C@H](O[C@@H]5O[C@H](CO)[C@@H](O)[C@H](O)[C@@H]5O)[C@H]5C(C)(C)[C@@H](O[C@@H]6OC[C@@H](O)[C@H](O)[C@@H]6O)CC[C@@]56C[C@@]46CC[C@]23C)O1
inactive: all assays above

COc1c(CCC(=O)O)cccc1O[C@@H]1O[C@H](CO)[C@@H](O)[C@H](O)[C@H]1O
inactive: CRL-7250

CCCN1CCC=C(c2cc(-c3ccc(C)cc3)no2)C1
inactive: CRL-7250
